Shown are actives, neighbours in structure and some others; about 3.1% of the full set was active somewhere.
LGR2 antag = inhibitors of bursicon-induced Drosophila LGR2 receptor cAMP signaling; HEK293 LGR2, CRE-luciferase, bursicon-stimulated, 4 h; inhibition, % at 9.99 µM; hit rate 0.35% among 380,000; AID 720647;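 active = drop in luminescence signal, shown as inhibition above about 50% in the replicate tests, limit read from the data, passing the limit was not always enough; inconclusive = probably only some replicates passing the limit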;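 also: agonist challenge used bursicon conditioned medium at about half maximal strength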
LMP1 NFkB inh = Epstein-Barr LMP1 NF-kappaB reporter inhibition; LMP1-induced NF-kappaB luciferase reporter cells, luminescence; inhibition, % at 12.5 µM; hit rate 0.69% among 350,000; in the data active = inhibition above about 41%; inconclusive = no clear call, values can overlap the other calls;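 also: 0% = neutral control wells and 100% = reference inhibitor control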
TWEAK Fn14 block = TWEAK-Fn14 signaling inhibition. TWEAK-stimulated Fn14 reporter cells, luciferase luminescence, 8 h. inhibition, % at 10 µM. hit rate 2% among 360,000. AID 1159606; in the data active = inhibition above about 50%
PAX8 inh HTS = PAX8 transcriptional activity inhibition | RMG-I TPO-luciferase reporter, SteadyGlo, 24 h | inhibition, % at 12.6 µM | hit rate 1.2% among 360,000;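 active = mean replicate inhibition at least 60% with every replicate also reaching 60%; inconclusive = only one of the two criteria is met; inactive = mean below 60% and not all replicates reaching 60%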;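 also: luciferase light reporting Pax8 driven TPO promoter activity; plate controls were median of neutral control wells for no effect and mitoxantrone controls for full effect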
TROY NFkB inh = TROY signaling inhibition | Q293 LMP1-TROYcd NF-kB luciferase reporter, 4 h | inhibition, % at 10 µM | hit rate 0.98% among 360,000;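 active = compounds whose plate-normalised and pattern-corrected inhibition of the luciferase reporter signal at the single screening dose is 50% or more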
EWS-Fli inh = blocks EWS/Fli oncoprotein-driven transcription; hit rate 0.67% among 350,000; inhibition, % at 12.6 µM; A673 NR0B1-luciferase reporter, viability-normalised;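 active = mean inhibition of at least 50% after viability correction, with every replicate also passing that limit; inconclusive = mean reaches 50% but only one of two replicates passes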;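 also: firefly luciferase signal divided by Alamar Blue viability fluorescence both relative to DMSO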
Numbers without * were called inactive; ? = inconclusive; . = not tested or not shown; ! = repeats disagree.

SMILES	LGR2 antag	LMP1 NFkB inh	TWEAK Fn14 block	PAX8 inh HTS	TROY NFkB inh	EWS-Fli inh
C[C@@H]1CN([C@@H](C)CO)C(=O)c2cc(NC(=O)Nc3ccc(F)cc3)ccc2O[C@@H](C)CCCCO[C@@H]1CN(C)C(=O)CCCN(C)C	-8	.	.	-28	.	-2
COc1ccc(NC(=O)c2cc([N+](=O)[O-])ccc2O)cc1	96*	75*	104*	100*	87*	73*
COc1ccc(OCCNC(=O)/C=C/c2ccc([N+](=O)[O-])cc2)cc1	8	0	-14	107*	-6	3
COc1ccc(-c2ccc3oc(-c4ccc(OC)cc4)c(C#CCO)c3c2)cc1	28	16	53*	32	39	-20
CCC(NC(C)C)C(O)c1ccc(O)c2[nH]c(=O)ccc12 (stereo not drawn)	.	74*	-17	.	11	.
O=C(c1ccccn1)N1CC=C(c2ccccc2)CC1	-14	9	4	2	-27	2
CC(C)c1c(C(=O)N/N=C/c2cccc(OCc3ccc(F)cc3)c2)nnn1-c1nonc1N	-7	-3	49	-21	53*	-8
Cn1nnnc1Sc1ncnc2scc(-c3ccc(C(F)(F)F)cc3)c12	93*	-4	93*	77*	55*	35
Cc1nnc(SCC(=O)N2CCC(c3noc4ccc(F)cc34)CC2)s1	21	?	68*	.	40	-7
CCOc1ccc(OCC(=O)Nc2nccs2)cc1	.	43*	85*	.	65*	.
COc1cc2nc(N3CCN(C(=O)C4CCCO4)CC3)nc(N)c2cc1OC (stereo not drawn)	-1	79*!	-36	-41	0	-6
CO[C@@H]1CN(C)C(=O)c2ccc(NC(C)=O)cc2OC[C@H](C)N(C(=O)C2CCCCC2)C[C@H]1C	-2	.	.	-5	.	5
COCCNC(=O)C[C@H]1C=C[C@@H](NS(=O)(=O)c2ccc(C)cc2)[C@H](CO)O1	25	.	.	5	.	-8
COc1ccc2c3c([nH]c2c1)[C@H](CO)N(C(=O)Nc1ccc(F)cc1)CC31CN(S(=O)(=O)c2cn(C)cn2)C1	16	.	.	.	.	15
CN1c2ccc(C3=CCCCC3)cc2[C@@H]2[C@@H](CCN2C(=O)C2CC2)[C@@H]1CO	9	.	.	.	.	-9
Cc1cc(NCCCN2CCOCC2)n2c(nc3ccccc32)c1C#N	.	-10	-18	-10	-11	.
O=C(Nc1ccc2c(c1)CCC2)c1cc(S(=O)(=O)Nc2ccc(F)cc2)c(Cl)cc1Cl	.	-2	52*	20	37	-4
CCOC(=O)c1cc(-c2ccccc2C)nn1Cc1cc(C)no1	-36	58*	-53	-153	-69	-12
O=C(Nc1ncc([N+](=O)[O-])s1)c1cccc([N+](=O)[O-])c1	-29	15	93*	-16	-14	-18
Cc1ccc(C=Nc2ccc(N(C)C)cc2)o1	-42	-10	62*	.	5	-36
COc1ccccc1C(CCNCc1ccccc1)c1ccc(OC(C)C)cc1 (stereo not drawn)	4	-5	-4	2	-13	22
Cc1ccc(S(=O)(=O)N(C)C[C@H]2Oc3ccc(NC(=O)Nc4ccc(C(F)(F)F)cc4)cc3CC(=O)N([C@@H](C)CO)C[C@@H]2C)cc1	12	.	.	-11	.	-5
O=C(Nc1cc(F)ccc1F)N1CC(=O)N2[C@H](C1)[C@@H](c1ccc(C#CC3CCCC3)cc1)[C@@H]2CO	25	.	.	12	.	4
C[C@@H]1CCCCO[C@@H](CN(C)Cc2ccncc2)[C@H](C)CN([C@@H](C)CO)C(=O)c2cc(NC(=O)Nc3ccc(C(F)(F)F)cc3)ccc2O1	11	.	.	93*	.	12
Cc1cccc(CS(=O)(=O)c2ncc(Cl)c(C(=O)Nc3nnc(C(C)C)s3)n2)c1	.	56*	101*	.	55*	.
SMILES	LGR2 antag	LMP1 NFkB inh	TWEAK Fn14 block	PAX8 inh HTS	TROY NFkB inh	EWS-Fli inh
Cc1ccc(Nc2nc(N)nc(CCl)n2)cc1	-46	-35	19	105*	-25	71*
COC(=O)[C@H](CC(C)C)NC(=O)Nc1ccc2c(c1)OCCO2	-10	7	66*	.	32	-5
OC[C@@H]1[C@H](c2ccc(/C=C/c3ccccc3)cc2)[C@H]2CN(CCC(F)(F)F)CCCCN12	.	.	.	17	.	11
Cc1cccc(OCC(=O)Nc2nc3ccc([N+](=O)[O-])cc3s2)c1C	10	2	-27	.	24	.
CC(=O)Nc1ccc(NC(=O)COC(=O)/C(=C/c2ccccc2)n2nnnc2C)cc1	-11	-13	39	-4	-6	13
COCC(=O)Nc1ccc2c(c1)OC[C@@H](C)N(Cc1ccccc1OC)C[C@@H](C)[C@H](OC)CN(C)C2=O	-16	.	.	.	.	-7
COc1ccccc1NC(=S)N1CCCc2ccccc21	3	-5	66*	-6	54*	7
CN1CCN(c2ccc(NC(=O)c3ccc4ccccc4c3)cc2)CC1	40	14	78*	4	65*	22
Cc1cc(C)c(C)c(OCCn2ccnc2)c1	-12	0	111*	7	20	20
C[C@H](CO)N1C[C@H](C)[C@@H](CN(C)Cc2ccc(Cl)c(Cl)c2)OCCCC[C@H](C)Oc2ccc(NS(=O)(=O)c3ccc(F)cc3)cc2C1=O	23	.	.	105*	.	10
CN1c2ccc(C3=CCCCC3)cc2[C@H]2[C@H](CCN2C(=O)C2CC2)[C@@H]1CO	.	.	.	100*	.	-3
Oc1c(Cl)cc(Cl)cc1C1=NNC(c2ccc(Cl)cc2)C1 (stereo not drawn)	.	49*	-16	.	9	.
COc1cccc(NC(=O)CNC(=O)c2ccccc2)c1	-16	-19	-24	.	-26	.
CNC[C@@H]1OCCCC[C@@H](C)Oc2ccc(NC(=O)CCC(F)(F)F)cc2C(=O)N([C@@H](C)CO)C[C@H]1C	9	.	.	-4	.	1
CN(C)CC(=O)N[C@H]1CC[C@@H](CCNS(=O)(=O)c2ccccc2)O[C@@H]1CO	-1	.	.	-17	.	5
O=C(Nc1ccc2c(c1)OCCO2)C(c1cc2ccccc2o1)N1CCN(C/C=C/c2ccccc2)CC1 (stereo not drawn)	7	.	86*	-91	83*	12
O=C(/C=C/Nc1ccc(S(=O)(=O)Nc2ncccn2)cc1)c1cccs1	1	-6	60*	-10	42	1
COC(=O)C1=C(C(=O)OC)[C@@H]2N(Cc3ccccc3)c3ccccc3[C@@]23C[C@@H](C(=O)OC)N(C(=O)c2cccs2)C3=N1	1	5	61*	-7	29	19
O=C(O)c1cc(=O)c2c(OCC(O)COc3cccc4oc(C(=O)O)cc(=O)c34)cccc2o1	-1	76*	-7	7	5	5

Screening data deposited in PubChem BioAssay by several laboratories.
